Sfp inh – inhibitors of Bacillus subtilis Sfp phosphopantetheinyl transferase; Q9F4F7; Biochemical Sfp PPTase activity, qHTS; Potency, µM, without a hit: largest response in the series, negative = inhibition, hits mostly inhibitors; 310,000 compounds, 3.5% hits;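 note: the enzyme is Sfp with the accession as filed and its product quenches rhodamine fluorescence; 0% = enzyme reaction without inhibitor and -100% = no enzyme wells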
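Reaction rates are the 30-min fluorescence difference (ex 525, em 598 nm) in wells containing 15 nM Sfp, 5 uM rhodamine-CoA and 12.5 uM BHQ-2-YbbR at pH 7.6 with 10 mM MgCl2.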
PLK1 PBD inh – PLK1 (human) polo-box domain binding inhibition; P53350; Plk1 PBD binding of FITC phosphopeptide, fluorescence polarization; Potency, µM, without a hit: max response, negative = inhibition, actives largely listed as inhibitors; 360,000 compounds, 2.8% hits; AID 720504; note: series mostly up to about 57 µM; % is set by controls: 0 for no effect and ±100 for the full control effect; nearly all actives have a fitted effect of over 65% in size
BAZ2B inh – inhibitors of human BAZ2B bromodomain; Q9UIF8; AlphaScreen BAZ2B-H3K14Ac peptide displacement; Potency, µM (series often up to 114 µM), without a hit: at the highest dose activity change, negative = inhibition, actives largely listed as inhibitors; 360,000 compounds, 4.4% hits; note: % is set by controls: 0 for no effect and ±100 for the full control effect; nearly all actives have a fitted effect of over 60% in size
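Multi-concentration screen (max 110 uM) measuring displacement of acetylated histone H3 peptide from BAZ2B by AlphaScreen, using 50 nM protein, 50 nM peptide and 10 ug/mL streptavidin donor plus Ni-chelate acceptor beads.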
HP1b binding inh – inhibitors of HP1-beta chromodomain binding to methylated histone tails; AlphaScreen HP1-beta / biotin-H3K9me3 peptide binding; Potency, µM (top dose mostly 114 µM), for the others: top-dose activity change, negative = inhibition, usual class: inhibitors; P83916; 390,000 compounds, 0.56% hits; AID 540317; note: nearly all actives have a fitted effect of over 70% in size
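Compound inhibition of the preformed complex between 50 nM HP1-beta and 50 nM biotinylated H3K9me3 peptide was read by AlphaScreen. Buffer was PBS pH 7.4 with 0.01% Tween-20. Incubations ran 30 min at room temperature, with 10 ug/mL donor/acceptor beads.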
JMJD2A Tudor – blocks the human JMJD2A Tudor domain | 390,000 compounds, 4.4% hits | AID 504339 | Potency, µM (top dose mostly 114 µM), for inactives: top-dose activity change, negative = inhibition, actives largely listed as inhibitors | AlphaScreen JMJD2A-Tudor / H3K4me3 peptide binding; note: % is set by controls: 0 for no effect and ±100 for the full control effect; nearly all actives have a fitted effect of over 50% in size
Target sequence (O75164 whole entry, looked up, the tested form may be a part): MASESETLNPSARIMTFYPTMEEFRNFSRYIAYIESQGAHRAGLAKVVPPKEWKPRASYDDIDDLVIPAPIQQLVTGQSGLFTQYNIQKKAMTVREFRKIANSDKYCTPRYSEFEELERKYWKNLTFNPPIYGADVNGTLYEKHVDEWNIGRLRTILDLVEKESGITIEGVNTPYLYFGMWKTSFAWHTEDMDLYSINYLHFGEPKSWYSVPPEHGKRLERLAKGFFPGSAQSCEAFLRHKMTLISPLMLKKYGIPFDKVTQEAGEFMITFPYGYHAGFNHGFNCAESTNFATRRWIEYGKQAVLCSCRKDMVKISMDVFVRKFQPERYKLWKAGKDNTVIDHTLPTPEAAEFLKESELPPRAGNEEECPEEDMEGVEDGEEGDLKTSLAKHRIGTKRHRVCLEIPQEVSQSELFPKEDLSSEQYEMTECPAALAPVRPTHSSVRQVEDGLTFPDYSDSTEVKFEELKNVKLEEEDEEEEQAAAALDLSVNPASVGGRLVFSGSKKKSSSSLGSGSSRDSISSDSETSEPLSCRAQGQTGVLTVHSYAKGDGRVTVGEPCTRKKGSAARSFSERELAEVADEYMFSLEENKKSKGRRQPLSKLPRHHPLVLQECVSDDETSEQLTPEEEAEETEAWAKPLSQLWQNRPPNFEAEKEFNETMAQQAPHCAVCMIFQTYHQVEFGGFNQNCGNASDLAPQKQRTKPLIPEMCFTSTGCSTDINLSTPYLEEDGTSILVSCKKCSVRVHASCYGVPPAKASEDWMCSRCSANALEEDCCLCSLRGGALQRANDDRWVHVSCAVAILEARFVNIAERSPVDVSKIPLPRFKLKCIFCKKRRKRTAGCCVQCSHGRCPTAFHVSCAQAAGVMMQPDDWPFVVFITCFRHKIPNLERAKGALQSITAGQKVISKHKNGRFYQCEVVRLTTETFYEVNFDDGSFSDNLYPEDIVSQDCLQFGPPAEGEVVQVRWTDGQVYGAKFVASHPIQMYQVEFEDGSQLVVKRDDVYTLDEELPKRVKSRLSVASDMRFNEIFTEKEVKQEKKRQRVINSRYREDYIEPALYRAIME
G9a inh – blocks human histone lysine methyltransferase G9a; Potency, µM (titrated, usually from 102 µM), for inactives: at the top dose activity, negative = inhibition, most hits filed as inhibitors; 350,000 compounds, 8.8% hits; G9a H3K9 monomethylation, AlphaScreen, 2 h; Q96KQ7; AID 504332; note: % is set by controls: 0 for no effect and ±100 for the full control effect; nearly all actives have a fitted effect of over 75% in size
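Readings reflect AlphaScreen signal from monomethyl-H3K9 antibody detection. HMT at 20 nM; substrate b-H3K9 500 nM; cofactor SAM 20 uM; 2 h RT reaction; compounds tested as titrations in qHTS with 15 min preincubation.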
The depositor's hits bear a star; u = inconclusive; x = no result shown; ! = not active in a repeat; [ ] = another dose, or the depositor's remark. Sampled rows, rich in hits. Any-hit rate of the full collection: about 12%. Calls come from the whole dose curve; as a rule, active = well fitted curve in the direction sought with a large enough effect; inconclusive = small, poorly fitted or top-dose-only effect, or another doubt; inactive = no such curve, though single readings can be large; an effect the other way counts as inactive or inconclusive. Potency is the fitted concentration of half-maximal effect.

SMILES	Sfp inh	PLK1 PBD inh	BAZ2B inh	HP1b binding inh	JMJD2A Tudor	G9a inh
C/C(=C\C1CCCCC1)C(NC(=O)c1cccnc1)c1ccc(-c2ccccc2)cc1 (stereo not drawn)	21.7%	x	x	x	x	x
Cc1cccc(C(=O)Nc2ccc(C(=O)OCc3cc(=O)n4c(C)csc4n3)cc2)c1	x	x	79.4µM*	61.8%	u	4.9%[59 µM]
O=C(CSc1ncnc2nc[nH]c12)c1ccccc1	15.8µM*	-12.0%	u	27.5%	-33.1%	u
CC(NC(=O)COc1ccc([N+](=O)[O-])cc1)c1ccccc1 (stereo not drawn)	8.4%	11.9µM*	-17.0%	7.2%	u	-18.8%
CC(=O)Nc1ccc(/C=N/NS(=O)(=O)c2cc(C)ccc2C)cc1	-11.0%	0.9%	-37.2%	35.8%	-4.0%	50.1µM*
O=C(CSCc1ccccc1Cl)N1CCN(c2ccc(Cl)cc2)CC1	x	x	8.5%	36.5%	-7.6%	1.3%[59 µM]
NC(CCC(=O)NC(CS)C(=O)NCC(=O)O)C(=O)O (stereo not drawn)	x	-8.9%	x	17.5%	-20.0%	x
C=CCc1cccc(/C=N/n2c(C)nnc2C)c1O	-4.4%	-13.3%	-27.6%	8.2%	u	30.5%[0.501 µM]
CCOc1ccc(C(=O)Nc2ccc3nc(SCC(=O)N(C)c4ccccc4)sc3c2)cc1	x	x	-6.6%	12.1%	-22.5%	-4.4%[59 µM]
O=C(CN1CCN(c2ccccc2)CC1)N1CCc2ccccc21	13.6%	-2.9%	-10.7%	11.0%	-19.7%	18.3%[0.501 µM]
N#Cc1cccc(NC(=O)N2CCCC3(CCN(S(=O)(=O)c4ccccc4)CC3)C2)c1	26.8%	x	x	x	x	-5.3%[12.7 µM]
CCn1c(-c2cc(Cl)ccc2OC)n[nH]c1=S	-4.9%	-7.4%	-0.3%	20.3%	7.08µM*	5.62µM*
COc1ccccc1CNC(=O)c1ccc2c(=O)n(CC3CCCO3)c(=S)[nH]c2c1 (stereo not drawn)	19.1%	-7.1%	6.3%	28.2%	-2.8%	9.1%
Cc1occc1C(=O)NCCCCc1ccccc1	17.8µM*	-29.0%	-30.9%	37.2%	-5.8%	-20.3%[12.7 µM]
COc1ccc(-c2nc3cnc(N4CCOCC4)nc3n(CCC#N)c2=O)cc1	18.8%	x	x	x	x	-6.1%[12.7 µM]
CCCCNC(=O)C1CCN(C/C(C)=C/c2ccccc2)CC1	-15.6%	u	50.1µM*	-9.4%	6.31µM*	u
CC[n+]1c(/C=C/c2ccc(N(C)C)cc2)ccc2ccccc21	-28.3%	-1.8%	39.8µM*	u	u	14.1µM*
CCOc1ccccc1NC(=O)CSc1nc2ccccc2c(=O)n1CC1CCCO1 (stereo not drawn)	u	u	1.3%	-0.9%	-8.1%[57.1 µM]	4.47µM*
CCCCNC(=S)N1CCN(c2ccccc2Cl)CC1	7.5%	-9.9%	13.2%	71.4%	11.5%[57.1 µM]	1.9%
CCn1cc(SCC(=O)NCC2CCCO2)c2ccccc21 (stereo not drawn)	-2.1%	7.52µM*	4.4%	50.9%	-7.5%	u
O=c1[nH]c2ccc(Br)cc2o1	x	1.7%	x	8.2%[57 µM]	-13.1%	x
CCc1ccc(CN2CCN(C(=O)c3ccco3)CC2)cc1	u	-11.6%	31.6µM*	u	20µM*	11.2µM*
CCCCNC(=S)N1CCN(C)CC1	10µM*	-19.6%	39.8µM*	44.7µM*	11.2µM*	11.2µM*
